Shown are actives, neighbours in structure and some others; about 6.8% of the full set was active somewhere.
C diff growth = C. difficile growth inhibition; Clostridium difficile clinical isolate growth, OD600, 24 h; active compounds read low; growth activity, negative = inhibition, % at 16 µg/mL (by protocol); hit rate 0.25% among 86,000;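 active = mean growth activity at or below -80% and every replicate also at or below -80%; inconclusive = mean at or below -80% but some replicate above -80%; inactive = mean growth activity above -80%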
Pf Dd2 growth = inhibitors of Plasmodium falciparum Dd2 growth; P. falciparum Dd2 growth, SYBR Green, 72 h; active compounds read low; activity change, % at 10 µM; hit rate 2.3% among 94,000; AID 1159554; in the data active = activity change below about -80%; inconclusive = no clear call, values can overlap the other calls
T cruzi growth-1 = inhibitors of T. cruzi proliferation | AID 624255 | inhibition, % at 8.34 µM | hit rate 5.9% among 77,000 | T. cruzi beta-gal in NIH3T3, GalScreen luminescence, 90 h;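 active = mean inhibition above about 93%, with at least 55% of replicates each passing it, limit read from the data, passing the limit was not always enough; inconclusive = only one of those two conditions holds; inactive = neither condition holds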
T cruzi growth-2 = inhibitors of T. cruzi proliferation; AID 651739; hit rate 72% among 5,600; inhibition, % at 8.35 µM; T. cruzi beta-gal in NIH3T3, GalScreen luminescence, 90 h; shares compounds with T cruzi growth-1;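 active = mean replicate inhibition above about 95% and at least 55% of replicates individually reaching it, limit read from the data; inconclusive = only one of the two criteria is met; inactive = neither criterion is met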
T cruzi growth-3 = Trypanosoma cruzi proliferation inhibition; shares compounds with T cruzi growth-1; T. cruzi beta-gal in NIH3T3, GalScreen luminescence, 90 h; inhibition, % at 2.09 µM; hit rate 21% among 5,600;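 active = mean inhibition above about 95%, with at least 55% of replicates also reaching it, limit read from the data; inconclusive = meets just one of the two conditions; inactive = meets neither condition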
3T3 cytotox = kills mouse NIH/3T3 fibroblasts | shares compounds with T cruzi growth-1 | AID 651742 | cytotoxicity (signal decrease), % at 8.35 µM | NIH/3T3 viability, CellTiter-Glo ATP luminescence, 90 h | hit rate 14% among 5,600;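 active = mean signal decrease across replicates above about 35% based on untreated-well scatter, with enough replicates individually passing, limit read from the data; inconclusive = no rule stated though some were filed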
NIH3T3 tox 2 = cytotoxicity in mouse NIH/3T3 fibroblasts. shares compounds with T cruzi growth-1. NIH/3T3 viability, CellTiter-Glo ATP luminescence, 90 h. inhibition, % at 24.9 µM. hit rate 56% among 5,600. AID 651744;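 active = mean loss of cell viability signal at or above a set limit, and enough replicates individually reaching it; inconclusive = meets only the mean limit or only the replicate share; inactive = meets neither condition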
A number is an active result; – = inactive; ? = inconclusive; · = no result shown.

SMILES	C diff growth	Pf Dd2 growth	T cruzi growth-1	T cruzi growth-2	T cruzi growth-3	3T3 cytotox	NIH3T3 tox 2
COc1ccc(NC(=O)N2CCC3(CC2)CN(C(=O)CN2CCOCC2)[C@@H](CO)c2[nH]c4cc(OC)ccc4c23)cc1	–	–	·	·	·	·	·
O=C(C[C@@H]1CC[C@@H]2[C@H](COC[C@@H](O)CN2CCC(F)(F)F)O1)N1CCC(Cc2ccccc2)CC1	–	–	?	?	–	–	–
N#C[C@@H]1[C@@H](c2ccc(C#Cc3cccc(F)c3)cc2)[C@@H](CO)N1C(=O)C1CCCC1	–	–	100	107	–	–	64
CCCC#Cc1ccc([C@H]2[C@@H](CO)N3CCCCN(Cc4cccnc4)C[C@H]23)cc1	–	–	?	108	–	–	102
COc1ccc(S(=O)(=O)N2C[C@H](O)COC[C@H]3O[C@H](CC(=O)NCc4ccc(Cl)c(Cl)c4)CC[C@@H]32)cc1	–	–	?	–	–	–	44
C[C@@H]1CN([C@@H](C)CO)S(=O)(=O)c2ccc(Br)cc2O[C@@H]1CN(C)S(=O)(=O)c1ccccc1	–	–	·	·	·	·	·
O=C(C[C@H]1CC[C@@H]2[C@H](COC[C@@H](O)CN2Cc2cccc(C(F)(F)F)c2)O1)NCc1ccc(Cl)cc1	–	–	178	109	–	47	56
COc1ccc(S(=O)(=O)N2C[C@H](O)COC[C@@H]3O[C@H](CC(=O)NCc4ccc(Cl)c(Cl)c4)CC[C@H]32)cc1	–	–	144	–	–	–	64
COc1ccc(CN(C)C[C@H]2Oc3ccc(NS(=O)(=O)c4c(C)noc4C)cc3CC(=O)N([C@@H](C)CO)C[C@H]2C)cc1	–	–	–	·	·	·	·
CNC(=O)C[C@H]1CC[C@H]2[C@@H](COC[C@H](O)CN2S(=O)(=O)c2ccc(Oc3ccccc3)cc2)O1	–	–	–	·	·	·	·
Cc1ccccc1-c1ccc([C@H]2[C@@H](CO)N3CCCCN(C(=O)CN4CCOCC4)C[C@@H]23)cc1	–	–	?	–	–	–	–
O=C(c1ccccc1F)N1CC2(C1)[C@@H](c1ccccc1)[C@@H](CO)N2CC1CCCC1	–	–	·	·	·	·	·
N#C[C@@H]1[C@H](c2ccc(C#CC3CC3)cc2)[C@@H](CO)N1S(=O)(=O)c1ccccc1	–	–	?	102.9	108.7	–	–
C[C@@H]1CN([C@@H](C)CO)C(=O)c2cc(NC(=O)Nc3ccccc3)ccc2O[C@H]1CN(C)C(=O)Nc1cccc2ccccc12	–	–	–	·	·	·	·
C[C@@H]1CN([C@@H](C)CO)S(=O)(=O)c2ccc(C3=CCCC3)cc2O[C@@H]1CN(C)C(=O)c1ccccc1	–	–	100.0	113.6	–	–	–
O=S(=O)(c1ccccc1)N1C[C@@H]2N[C@H](C1)C2c1ccc(-c2cccnc2)cc1 (stereo partly specified)	–	–	·	·	·	·	·
COc1ccc(-c2ccc([C@H]3[C@H]4CN(S(=O)(=O)c5cccs5)CCCCN4[C@H]3CO)cc2)cc1	–	–	113	108	–	–	–

High-throughput results (PubChem BioAssay)
